D2 ag-1 = activates the human D2 dopamine receptor; 340,000 tested, 0.53% active; activation, % at 2 µM; P14416; HEK293 T-REx D2 cells, calcium flux agonist mode; AID 485358;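 active = activation over 3 SD above normal in the single-dose calcium agonist read, cut at about 30% in these data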
Target sequence (P14416 whole entry, looked up): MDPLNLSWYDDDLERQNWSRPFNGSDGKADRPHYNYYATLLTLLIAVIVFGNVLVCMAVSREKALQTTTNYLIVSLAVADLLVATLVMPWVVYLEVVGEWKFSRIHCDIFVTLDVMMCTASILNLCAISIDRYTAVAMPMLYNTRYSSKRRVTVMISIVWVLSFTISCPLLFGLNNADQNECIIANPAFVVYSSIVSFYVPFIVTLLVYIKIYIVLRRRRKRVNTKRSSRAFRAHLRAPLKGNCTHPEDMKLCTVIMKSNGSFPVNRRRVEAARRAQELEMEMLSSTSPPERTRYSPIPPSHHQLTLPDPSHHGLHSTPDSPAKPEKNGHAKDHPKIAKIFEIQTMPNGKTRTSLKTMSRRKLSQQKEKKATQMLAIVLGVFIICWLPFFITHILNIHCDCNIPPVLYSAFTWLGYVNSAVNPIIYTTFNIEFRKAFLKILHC
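Tetracycline-induced HEK293 Trex cells with D2 receptor force-coupled to calcium signaling, plated overnight at 30 C and loaded with no-wash calcium dye. Calcium flux read kinetically for 180 s after compound addition; responses flag agonists.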
D2 PAM-1 = positive allosteric modulators of human D2 dopamine receptor; HEK293 T-REx D2, calcium flux, EC20 dopamine potentiation; potentiation, % at 10 µM; 340,000 tested, 0.34% active;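 active = potentiation over 3 SD above the plate norm, cut at about 30% in these data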
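Primary screen. Calcium kinetics in induced HEK293 T-REx D2 cells: compound pre-addition 180 s, EC20 dopamine, 180 s more.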
D2 PAM-2 = positive allosteric modulators of human D2 dopamine receptor; DiscoveRx D2 beta-arrestin cells, luminescence, 90 min; 100% = 57 uM dopamine signal; 360,000 tested, 0.23% active; potentiation, % (concentration not given with the values); P14416; in the data active = potentiation above about 50%; inconclusive = mostly about 30% to 49%
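D2 cells co-treated with compound plus 50 nM dopamine (EC20) for 90 min at 37 deg C to detect potentiation. Beta-arrestin recruitment was read as enzyme-fragment luminescence after 1 h at ambient temperature. Full response was set by 57 uM dopamine.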
D2 ag-2 = human D2 receptor agonism in beta-arrestin assay. activation, % (no concentration beside the values). AID 624465. DiscoveRx PathHunter D2 beta-arrestin, luminescence, 90 min; 100% = 57 uM dopamine signal. 360,000 tested, 0.084% active. P14416; in the data active = activation above about 40%; inconclusive = between about 15% and that limit
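DiscoveRx PathHunter D2 beta-arrestin cells (2,100/well) attached overnight, then compound-stimulated 90 min at 37 C in HBSS/10 mM HEPES/0.1% Tween-20 buffer; beta-galactosidase complementation read by luminescence after 1 h at ambient temperature. Dopamine 57 uM final (EC100) as control.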
D2 antagonist = antagonists of human D2 dopamine receptor; inhibition, % at 10 µM; 340,000 tested, 2% active; HEK293 TREx D2 cells, calcium flux, dopamine EC80; AID 485344; in the data active = inhibition above about 30%; inactive = below that, where a call was filed
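Calcium mobilization kinetics were recorded at 1 s intervals in tetracycline-induced HEK293 T-REx D2 cells, first for 180 s after compound addition and then 180 s after EC80 dopamine.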
Large screens that a line does not name were inactive. In the library only some 2.4% were active in any assay of this set; here they are far more common.

COc1ccc(CNc2nc(NCc3ccc(OC)cc3)n(C(=O)c3ccncc3)n2)cc1	none
O=C(Cn1c(=O)n2nc(-c3cccc(F)c3)nc2c2ccccc21)N1CCN(c2ccccc2F)CC1	none (no result: D2 PAM-2, D2 ag-2, D2 antagonist)
C[C@H](NC(=O)c1nc[nH]c1C(=O)N[C@@H](C)c1ccccc1)c1ccccc1	none
COc1cc2c(C)nc(C)c(C#N)c2cc1OC	D2 PAM-1 38.9
Cc1cccc(OCCCCn2nnc3sc4c(c3c2=O)CCC(C)C4)c1 (centres undefined)	none (no result: D2 PAM-2, D2 ag-2, D2 antagonist)
O=C(Cn1c(=O)[nH]c2ccccc2c1=O)N1CCN(Cc2ccc3c(c2)OCO3)CC1	none
Cc1c(C(=O)Nc2nc(-c3ccc(F)cc3)ns2)oc2ccc(Cl)cc12	none (no result: D2 PAM-2, D2 ag-2, D2 antagonist)
COCCCNC(=O)CSc1nc(-c2ccc(OC)cc2)[nH]c1-c1ccc(OC)cc1	none (no result: D2 PAM-2, D2 ag-2, D2 antagonist)
CCN(CC)CCn1c(NC(=O)c2ccc(C(F)(F)F)cc2)nc2ccccc21	D2 antagonist 88.3
CCCOC(=O)c1cc(-c2ccc(C=O)o2)ccc1Cl	D2 antagonist 31
CC(C)(C)CC(C)(C)NC(=S)NC1CCN(Cc2ccccc2)CC1	D2 antagonist 66.1
Cc1ccc(Cl)cc1NC(=S)N(CCCN1CCN(C)CC1)Cc1cccs1	D2 antagonist 45
CCc1nc2ccc(C(=O)NCc3ccc(N(C)C)cc3)cc2nc1CC	none (no result: D2 PAM-2, D2 ag-2, D2 antagonist)
CC1=NN(c2ccccc2)C(c2ccco2)C1 (centres undefined)	none (no result: D2 ag-1, D2 PAM-1, D2 antagonist)
CCCC(C(=O)O)N1C(=O)/C(=C2\C(=O)N(C)c3ccccc32)SC1=S (centres undefined)	D2 PAM-2 61
Cc1cccc(/C(N)=N/OC(=O)c2ccc(Br)o2)c1	D2 PAM-2 65, D2 ag-2 inconclusive
COc1cccc(N2CC(NC(=O)c3cccs3)CC2=O)c1 (centres undefined)	none (no result: D2 PAM-2, D2 ag-2, D2 antagonist)
CC12CN3CC(C)(CN(C1)C3c1ccc([N+](=O)[O-])o1)C2 (centres undefined)	D2 antagonist 32
COc1cccc2sc(NC(=O)c3ccc(S(=O)(=O)N4CCC(C)CC4)cc3)nc12	none (no result: D2 PAM-2, D2 ag-2, D2 antagonist)
NC(N)=NC(N)=Nc1cccc2ccccc12	none
COc1ccccc1N1CCN(c2nc3ccc(C(=O)c4ccccc4)cc3n3c(C)nnc23)CC1	none (no result: D2 PAM-2, D2 ag-2, D2 antagonist)
Cc1cccc(CS(=O)(=O)Cc2ccc(C(=O)NCc3cccnc3)o2)c1	D2 antagonist 33 (no result: D2 PAM-1)
O=C(NCC(c1ccco1)N1CCN(c2ccccc2F)CC1)c1cccs1 (centres undefined)	D2 ag-2 inconclusive
COc1cc2oc(=O)c(Br)c(C)c2c(OC)c1OC	D2 antagonist 39
C=CCn1c(SCC(=O)Nc2ncc(Cc3ccc(Br)cc3)s2)nnc1-c1ccncc1	D2 PAM-1 32
CCC(CC)C(=O)OCc1cc(=O)n2nc(C3CC3)sc2n1	none (no result: D2 PAM-2, D2 ag-2, D2 antagonist)
O=[N+]([O-])c1nn(-c2ccc3c(c2)OCCO3)n(O)c1=NCc1ccccc1Cl	D2 PAM-2 54.3
CCc1ccc(-n2nc(C)c3c(C(=O)Nc4cc(OC)cc(OC)c4)cc(C)nc32)cc1	none (no result: D2 PAM-2, D2 ag-2, D2 antagonist)
CN(C)Cc1c(O)ccc2occ(C(=O)c3ccccc3)c12	D2 PAM-1 54
O=C(CC(=O)Nc1ccc(F)cc1F)Nc1ccc(F)cc1F	none
O=C(O)c1ccccc1NC(=O)c1cc2ccccc2oc1=O	D2 PAM-2 50.8
CCOC(=O)c1ccc(OCC2c3cc(OC)c(OC)cc3CCN2C(=O)Cc2ccc(OC)c(OC)c2)cc1 (centres undefined)	none (no result: D2 PAM-2, D2 ag-2, D2 antagonist)
CCOc1ccc(C2C(=O)N(C3CCCCC3)CC(=O)N2Cc2ccccc2OC)cc1OC (centres undefined)	none (no result: D2 PAM-2, D2 ag-2, D2 antagonist)
COc1cc([C@@H]2Nc3c(F)cccc3[C@@H]3C=CC[C@@H]32)cc(Br)c1OC	none (no result: D2 PAM-2, D2 ag-2, D2 antagonist)
CC(=O)C1=CCC(c2ccc(Cl)cc2)N(S(=O)(=O)c2ccc(C)cc2)C1 (centres undefined)	none (no result: D2 ag-1, D2 PAM-1, D2 antagonist)
CC(NC(=O)Nc1ccc(O)cc1)(C(F)(F)F)C(F)(F)F	D2 PAM-2 117.8
CCCCNC(=O)c1ccc2c(c1)N(C)C(=O)c1ccccc1S2	none
O=C(Nc1ccc(Nc2ccccc2)cc1)c1cccc(F)c1	D2 PAM-1 32
CC1(C)Oc2ccc(C(=O)NC3CCCC3)cc2N(CC(=O)NC2CCCCC2)C1=O	D2 antagonist 51.9
COc1ccc(C(=O)NC2CC3CCCC(C2)N3Cc2ccccc2)cc1 (centres undefined)	D2 antagonist 82.3
